We go through 36 compounds from PubChem BioAssay AID504773 (Broad Institute, 2011).

Entries with a potency or affinity are not part of this list. Values without a mark were called inactive.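 Rule for the calls: active = polarization signal falls with dose and the fitted half-maximal concentration is at or below ten times the sample's top valid dose; inconclusive = flat curve at 30 to 70% inhibition, or poor fit; inactive = signal rises, flat within 30%, or potency beyond limit.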

This test deals with Golgi-associated PDZ and coiled-coil motif-containing protein (Homo sapiens) (UniProt Q9HD26). The experiment in a line: CAL PDZ peptide-binding inhibitors, dose response, biochemical, fluorescence polarization, Cerulean-tagged CAL PDZ, cherry-picks (AID 504773).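 Note: 0% = DMSO neutral wells and -100% = excess unlabeled competitor peptide wells.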 The note with it: 1 h; series mostly up to 50 µM; activity change, negative = inhibition: at the top concentration. A general note: In fluorescence polarisation assays a small probe gives low polarisation when free and higher when bound to something large.
As for `O=C(Nc1cccc(F)c1)c1ccco1`, the “activity change, negative = inhibition” value was 20.3%.
Under `Cc1c(NC(=O)CN2CCC(C(N)=O)CC2)cccc1[N+](=O)[O-]` stands 7.36%.
Regarding `CN1CCN(c2ccccc2NC(=O)c2ccc(N3CCCC3)c([N+](=O)[O-])c2)CC1`, the “activity change, negative = inhibition” value is 10.2%.
As for `CC1CCCC(C)N1/N=C/c1ccc(N(C)C)cc1` (stereo unspecified), the “activity change, negative = inhibition” value is -16.6%.
Consider `Cc1ccc(F)cc1N=Cc1c(O)c2ccccc2oc1=O`, for which the “activity change, negative = inhibition” value was 21.1%.
As for `CC(c1ccccc1)N1CCN(C(=O)CCl)CC1` (stereo unspecified), the “activity change, negative = inhibition” value was 24%.
With `O=C(NCc1ccc(Cl)cc1)C(=O)NCC1OCCN1C(=O)c1ccc(Cl)cc1` (stereo unspecified), the “activity change, negative = inhibition” value was 19.7%.
Take `Cc1cc(Cl)c(Cl)cc1S(=O)(=O)NCCCn1ccnc1`: the “activity change, negative = inhibition” value was 24.4%.
Under `COc1cccc(N2CCN(C(=O)c3ccc(-c4ccccc4)cc3)CC2)c1` stands -7.08%.
For `CCc1noc(C)c1C(=O)N1CCCC(CCC(=O)NCc2ccc(F)c(F)c2)C1` (stereo unspecified) the value was 0.002%; for `O=[N+]([O-])c1ccccc1/C=N/Nc1nc(N2CCCC2)nc(N2CCCC2)n1`, 7.89%; for `O=C(OCc1ccc(Br)cc1)c1cccnc1`, -10.8%.
For `O=C(NC(Cc1c[nH]c2ccccc12)C(=O)O)/C(=C/c1ccc(F)cc1)NC(=O)c1ccccc1` (stereo unspecified) the value was 8.53%; for `Cc1cc(SCC(=O)OCC(=O)c2c(N)n(C)c(=O)n(C)c2=O)c(C)cc1Br`, -4.31%.
Turning to `CCC(=O)N1CCC(C(N)=O)(N2CCCCC2)CC1`, the “activity change, negative = inhibition” value was -11.6%.
For `COc1ccc(C(=O)N2CCCc3ccccc32)cc1Br` the value was 13%; for `CC1=NN(C(N)=S)C(=O)C1N=Nc1ccc(Cl)cc1` (stereo unspecified), 9.11%; for `CC(=O)Nc1ccc(Nc2ccc3nonc3c2[N+](=O)[O-])cc1`, -10.1%.
As to `CC(C)CNC(=O)COC(=O)CCC(=O)c1ccc(Cl)cc1`, the “activity change, negative = inhibition” value is -42.5%.
Under `CC(=O)Nc1cc(NC(C)=O)cc(C(=O)OCC(=O)Nc2ccc(S(=O)(=O)NC3=NCCCCC3)cc2)c1` stands 19%; under `CCCOc1ccc(CC(=O)N/N=C\c2ccc(F)cc2)cc1`, 24.2%.
Under `Cc1ccc(/C=N/NC(=O)NN(C)c2ncc(C(F)(F)F)cc2Cl)cc1` stands 9.61%.
Consider `CC(C)c1ccc(CNC(=O)C(=O)NCCCn2ccnc2)cc1`, for which the “activity change, negative = inhibition” value was -10.6%.
For `O=C(c1ccccc1Cl)N(Cc1ccc(Cl)c(Cl)c1)N1C(=O)CCCC1=O`, the “activity change, negative = inhibition” value was 18.9%.
On to `CS(=O)(=O)N1CCN(C(=O)c2ccc3c(c2)OCCO3)CC1`, for which the “activity change, negative = inhibition” value was -16.2%.
Regarding `CCOC(=O)Cn1ncn(-c2ccc(OC(F)(F)F)cc2)c1=O`, the “activity change, negative = inhibition” value was 8.25%.
Under `CC(O)CNCCCOc1cccc(Oc2ccccc2)c1` (stereo unspecified) stands 40.7%.
Consider `COC(=O)c1ccccc1NC(=O)n1cc(C)cn1`, for which the “activity change, negative = inhibition” value is 9.59%.
For `CCCCC(CCC(=O)Nc1nccs1)C(=O)O` (stereo unspecified) the value was 25.2%.
For `N=c1c(S(=O)(=O)c2ccc(Cl)cc2)cc2c(=O)n3ccccc3nc2n1C1CCCCC1` the value was 19.1%; for `O=C(NCC(=O)N1CCC(N2CCCCC2)CC1)C1CCCCC1`, 7.41%; for `C=CCn1c(NC(=O)c2ccco2)nc2ccccc21`, -32.2%.
For `Nc1ccc(N(CCO)CCO)cc1` the value was -4.31%; for `Cc1cccc(-n2nc(C)c3c2NC2=C(C(=O)CCC2)C3c2ccccn2)c1` (stereo unspecified), 23.4%.
For the compound `CC(C)=Cc1oc2ccc([N+](=O)[O-])cc2c1N1CCOCC1`, the “activity change, negative = inhibition” value was 14.7%.
For `Cc1nn2c3ccccc3nc2c2ccccc12` the value was -34.8%.
